A selection: hits, their analogues and other compounds. The true share with any hit is near 31%.
CYP2C19 inh: human CYP2C19 inhibition. P33261. CYP2C19 Supersomes, luciferin-H EGE luminescence, 30 min. inhibition, % at 5 µM. hit rate 21% among 96,000;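 active = CYP2C19 inhibition above a set limit at 5 µM in the primary screen, cut at about 50% in these data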;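 note: plate controls were negative control wells for no effect and 2.5 mM tranylcypromine positive control for full effect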
CYP2C9 inhib: human CYP2C9 inhibition; inhibition, % at 5 µM; CYP2C9 Supersomes, luciferin-H conversion, luminescence; AID 777; P11712; hit rate 20% among 96,000;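 active = blocking of liver enzyme CYP2C9 beyond about 50% at 5 µM, limit read from the data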
CYP2C19 activ: increases human CYP2C19 enzyme activity. AID 1025. P33261. activation factor at 5 µM. recombinant CYP2C19, luciferin-H EGE luminescence; stronger effect = higher value; 0 = fully inhibited enzyme, 1 = untreated enzyme. 96,000 tested, under 10 active;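 active = activation factor of at least 2 at 5 µM in the primary screen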;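 note: 0 = wells with 2.5 mM tranylcypromine and 1 = vehicle-only wells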
PLAP act: human PLAP activation. AID 696. purified PLAP enzyme, luminescent substrate read-out; stronger effect = higher value. P05187. activation fold at 20 µM. hit rate 1.2% among 96,000; in the data active = activation fold above about 2
Target sequence (P05187 whole entry, looked up): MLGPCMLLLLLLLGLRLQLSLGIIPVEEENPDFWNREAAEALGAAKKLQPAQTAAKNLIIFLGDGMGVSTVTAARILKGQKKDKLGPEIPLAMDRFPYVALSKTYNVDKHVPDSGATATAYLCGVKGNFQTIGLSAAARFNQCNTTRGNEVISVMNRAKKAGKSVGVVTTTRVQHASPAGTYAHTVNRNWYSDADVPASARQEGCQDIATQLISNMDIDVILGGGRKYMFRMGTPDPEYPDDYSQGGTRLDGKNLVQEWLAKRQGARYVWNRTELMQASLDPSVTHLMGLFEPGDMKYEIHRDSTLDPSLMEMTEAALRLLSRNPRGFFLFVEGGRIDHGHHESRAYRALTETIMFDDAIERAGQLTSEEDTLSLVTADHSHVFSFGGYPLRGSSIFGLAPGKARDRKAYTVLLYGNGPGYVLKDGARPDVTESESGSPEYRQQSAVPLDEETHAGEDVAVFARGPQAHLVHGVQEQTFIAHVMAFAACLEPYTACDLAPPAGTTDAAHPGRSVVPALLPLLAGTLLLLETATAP
CYP2C9 act: CYP2C9 (human) activation; P11712; recombinant CYP2C9, luciferin-H conversion, luminescence; stronger effect = higher value; factor 1 = untreated enzyme, 0 = blocked; activation factor at 5 µM; hit rate 1.4% among 96,000; AID 1024;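 active = activation factor of 2 or more for CYP2C9 at a 5 µM dose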;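 note: 0 = sulfaphenazole-blocked wells and 1 = vehicle-only wells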
Numbers without * were called inactive.

SMILES	CYP2C19 inh	CYP2C9 inhib	CYP2C19 activ	PLAP act	CYP2C9 act
NC(=O)C1CCCN(S(=O)(=O)c2ccc(Br)cc2)C1 (stereo not given)	59*	-46	0.4	1.1	1.5
CCCCCCC(=O)NN1CCN(C)CC1	12	38	0.9	1.3	0.6
CCOC(=O)c1ccc(N2CN=C3SCC(=O)N3C2)cc1	35	0	0.7	1.3	1
CCC(=O)Nc1nnc(SCC(=O)Nc2ccc(F)cc2)s1	42	3	0.6	1	1
Cc1ccc(S(=O)(=O)NCCC(=O)O)cc1	2	-21	1	0.9	1.2
O=C(c1cnc2sccn2c1=O)N1CCc2ccccc2C1	18	-7	0.8	1	1.1
O=C(CSc1nnc(-c2ccccn2)n1Cc1ccco1)c1ccccc1	-1	51*	1	1	0.5
O=C(Nc1ccccc1Oc1ccccc1)C1CC1	70*	48	0.3	1	0.5
CN(CC(N)=O)S(=O)(=O)c1ccc(F)cc1	0	-5	1	1	1.1
Cc1ccc(NC(NC(=O)c2cccs2)C(Cl)(Cl)Cl)cc1C (stereo not given)	12	56*	0.9	1	0.4
COC(=O)c1c(-c2ccc(C)cc2)csc1NC(=O)Cc1ccc(OC)c(OC)c1	35	72*	0.7	1.7	0.3
C=CCCC(=O)Nc1nc(C)c(-c2csc(Nc3ccccc3OC)n2)s1	17	57*	0.8	0.9	0.4
O=c1[nH]n(-c2ccc(Cl)cc2)c(=O)c(Cl)c1Cl	-7	22	1.1	1	0.8
COC(=O)Cn1c(=O)cnc2ccccc21	-5	-13	1.1	0.9	1.1
COCCNC(=O)CSc1nc(-c2ccccc2)cs1	22	6	0.8	1	0.9
CCOC(=O)CNC(=O)CNC(=O)Cn1ccc2ccccc2c1=O	-6	-7	1.1	1.2	1.1
CC(O)c1ccc2c(c1)OCCOCCN(C)CCOCCO2 (stereo not given)	-2	1	1	1.2	1
Cn1nnnc1SCCNS(=O)(=O)c1ccccc1	78*	-4	0.2	1	1
CC(=O)Nc1ccccc1-c1nc2ccccc2nc1OCC(=O)c1ccc2ccccc2c1	20	68*	0.8	1.4	0.3
C=CCn1c(CCC(=O)Nc2ccc(C)c(Cl)c2)nnc1SCC(=O)Nc1ccccc1C	30	64*	0.7	1.3	0.4
Cc1sc(-c2ccncc2)nc1OC(=O)c1cc(Cl)cc(Cl)c1	53*	68*	0.5	0.9	0.3
COc1cc(C2CC(=O)N3CN(c4ccccc4C)CSC3=C2C#N)cc(OC)c1OC (stereo not given)	37	64*	0.6	1.9	0.4
COc1ccc(-n2c(C)cc(C(=O)Cn3c(NCCO)nc4ccccc43)c2C)cc1	65*	63*	0.4	1.6	0.4
COC(=O)c1sccc1NC(=O)CSc1cccc(Cl)c1Cl	17	45	0.8	0.7	0.6
O=C(OCC(F)(F)F)c1cccc(COc2ccc3ccccc3c2)c1	52*	56*	0.5	0.6	0.4
SMILES	CYP2C19 inh	CYP2C9 inhib	CYP2C19 activ	PLAP act	CYP2C9 act
Cc1oc2c(c1C(=O)Nc1cccc(C(=O)O)c1)CCCC2	-6	18	1.1	1.1	0.8
COCCCNC(=O)CN1CCN(Cc2ccc(Cl)cc2)C1=O	5	-9	0.9	1.2	1.1
Cc1ccc(O)c(-c2cc(-c3cccc(F)c3)n[nH]2)c1	33	69*	0.7	1.8	0.3
COc1ccc(OC)c(C(=O)COC(=O)c2ccc(C)o2)c1	93*	-87	0.1	0.9	1.9
CC(NS(=O)(=O)c1ccccc1)C1COc2ccccc2O1 (stereo not given)	54*	11	0.5	0.8	0.9
Cc1nc2c(C(=O)N3CCN(C)CC3)cnn2c(C)c1Cc1ccc(Cl)cc1	82*	26	0.2	2.1*	0.7
O=C(NCCN1CCOCC1)C1CCN(c2nc3ccccc3o2)CC1	-3	11	1	1.1	0.9
c1cc2nncn2nc1N1CCCC1	53*	-1	0.5	1	1
N#Cc1c(N2CCCCC2)nc(N)c2c(N)nc3c(c12)CC(c1ccccc1)O3 (stereo not given)	25	64*	0.8	1.3	0.4
Cc1cccc(C(=O)NN2C(=O)C3C(c4ccccc4)C=CC(c4ccccc4)C3C2=O)c1 (stereo not given)	49	49	0.5	1.1	0.5
O=C(CNC(=O)c1cccs1)OCC(=O)c1ccc2ccccc2c1	7	8	0.9	1.1	0.9
Cc1ccc2[nH]c(=O)c3cc(C(=O)N(CCCOC(C)C)Cc4ccco4)sc3c2c1	37	58*	0.6	1.4	0.4
Cc1cc(NC(=O)c2ccccc2Cl)no1	-18	-27	1.2	1.1	1.3
CCCCP(=O)(CCCC)Cc1ccccc1O	-9	-15	1.1	0.9	1.1
Cc1cc(C)nc(NS(=O)(=O)c2ccc(Br)cc2)n1	20	-4	0.8	1.3	1
COC(=O)C1=C(C)N(c2cccc(C)c2)C(=O)/C1=C\c1cccs1	48	50*	0.5	0.9	0.5
COc1ccc(N2Cc3cccc(C(=O)O)c3C2=O)cc1	5	1	0.9	1.2	1
CC(C)(C)c1cccc(Oc2nn[nH]n2)c1	72*	-8	0.3	1	1.1
CCCOc1ccc(N2C(=O)CC(N3CCN(c4ccccc4OC)CC3)C2=O)cc1 (stereo not given)	1	-13	1	1.5	1.1
Cc1ccc(NS(=O)(=O)c2ccc(NC(=O)[C@@H]3CCCC[C@@H]3C(=O)O)cc2)c(C)c1	13	18	0.9	1.1	0.8
CCCNC(=O)C1CC(=O)N(c2ccc(OCC(=O)Nc3cc(C)cc(C)c3)cc2)C1 (stereo not given)	-14	19	1.1	1.3	0.8
COc1ccc2nc(SCC(=O)Nc3ccc(S(=O)(=O)N4CCCC4)cc3)c(C#N)cc2c1	22	91*	0.8	1.5	0.1
Fc1cccc(Cl)c1CSc1nnc(COc2cccc3cccnc23)o1	96*	-23	0	1.1	1.2
COc1ccc(CCNC(=O)CCNS(=O)(=O)c2cccc3nsnc23)cc1OC	72*	35	0.3	1.2	0.6
CCc1nc2ccccc2[nH]1	21	-7	0.8	0.9	1.1
CCCn1c(=O)[nH]c(=O)c2c1nc(-c1ccccc1)n2CCN1CCOCC1	-17	-11	1.2	1.1	1.1
CC1=NN(C(=O)c2ccc(Br)cc2)C(O)(C(F)(F)OC(F)(F)F)C1 (stereo not given)	53*	24	0.5	1	0.8

Source: PubChem BioAssay (Sanford-Burnham Center for Chemical Genomics)
